# Laboratory results as given in PubChem BioAssay (NCATS).
# Results filed as inconclusive are left out. Entries that show only a call come without a potency. A number with no mark means an inactive call. Activity calls are given as the source filed them. Unless noted, the call rests on the fitted dose curve; in most records, active means well fitted curve in the direction sought with a large enough effect; inconclusive means small, poorly fitted or top-dose-only effect, or another doubt; inactive means no such curve, though single readings can be large; an effect the other way counts as inactive or inconclusive.
# Tests used:
# [1] = molecular target: Androgen receptor (Homo sapiens) (UniProt P10275); assay: qHTS assay for small molecule agonists of androgen receptor signaling (AID 588515; active means well fitted curve in the direction sought with a large enough effect in the signal ratio, with a control signal flat; the % refers to the signal ratio); conditions: AR-UAS-bla HEK293, beta-lactamase ratio, agonist 16 h; stronger effect = higher value
# Chain of Androgen receptor (Homo sapiens) (P10275 whole entry, looked up): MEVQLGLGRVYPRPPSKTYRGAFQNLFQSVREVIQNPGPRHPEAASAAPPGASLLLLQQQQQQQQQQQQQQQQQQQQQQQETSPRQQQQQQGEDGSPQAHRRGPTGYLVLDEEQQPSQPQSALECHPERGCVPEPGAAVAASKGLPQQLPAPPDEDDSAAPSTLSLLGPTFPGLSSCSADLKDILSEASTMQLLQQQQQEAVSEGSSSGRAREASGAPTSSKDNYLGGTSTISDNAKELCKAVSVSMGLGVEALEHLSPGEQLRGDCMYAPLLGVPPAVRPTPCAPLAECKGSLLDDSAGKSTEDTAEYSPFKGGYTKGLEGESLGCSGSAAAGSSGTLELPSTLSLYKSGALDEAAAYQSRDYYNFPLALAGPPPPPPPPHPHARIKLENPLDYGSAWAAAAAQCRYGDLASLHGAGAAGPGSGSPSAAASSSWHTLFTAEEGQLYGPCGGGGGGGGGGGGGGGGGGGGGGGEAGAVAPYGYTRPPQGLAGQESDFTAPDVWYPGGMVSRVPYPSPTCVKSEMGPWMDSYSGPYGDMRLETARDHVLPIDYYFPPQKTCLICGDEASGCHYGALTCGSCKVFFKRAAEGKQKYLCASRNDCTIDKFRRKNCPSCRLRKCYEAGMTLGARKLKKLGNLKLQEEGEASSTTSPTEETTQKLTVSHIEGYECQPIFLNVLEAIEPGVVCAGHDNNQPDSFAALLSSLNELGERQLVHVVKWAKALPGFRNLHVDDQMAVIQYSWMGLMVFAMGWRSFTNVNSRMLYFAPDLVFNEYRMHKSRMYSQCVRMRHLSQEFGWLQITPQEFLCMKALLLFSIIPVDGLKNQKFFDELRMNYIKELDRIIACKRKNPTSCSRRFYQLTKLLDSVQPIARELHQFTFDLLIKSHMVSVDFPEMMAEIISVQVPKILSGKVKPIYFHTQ
# Method in brief: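 Stimulation of an AR-responsive β-lactamase reporter in GripTite HEK293 cells was measured after 16 h compound exposure at 37 °C, via CCF4 fluorescence after 2 h RT. EC50 from Hill fits, normalized to R1881 at 30 nM.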
# [2] = S16 Schwann cell PMP22 intronic element firefly luciferase assay (AID 624032); conditions: S16 rat Schwann cells, PMP22 element FLuc, 24 h; series mostly up to 57.5 µM; further: potency means the concentration at half of the fitted maximal effect; nearly all actives have a fitted effect of over 30% in size
# Method in brief: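 Rat S16 Schwann cells stably carrying firefly luciferase driven by a PMP22 intronic element, in 10% FBS, treated 24 h at 37 C. ONE-Glo luminescence normalized to PTC124 control and DMSO (0%); curves classed by r2, magnitude and activity.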
# [3] = S16 Schwann cell PMP22 intronic element beta-lactamase assay (AID 624044; calls by dose curve; further: nearly all actives have a fitted effect of over 15% in size; further: potency means the concentration at half of the fitted maximal effect); conditions: S16 rat Schwann cells, PMP22 element beta-lactamase FRET, 24 h; series mostly up to 38.3 µM
# Method in brief: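 Beta-lactamase reporter under a PMP22 intronic regulatory element in stable S16 rat Schwann cells; 24 h compound exposure. 460 nm blue signal normalized between DMSO (0%) and potassium clavulanate, with 535 nm FRET tracking viability; curves classed by r2 and response.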
# CP192 = assay: qHTS profiling for inhibitors of Plasmodium falciparum proliferation (AID 504749); further: nearly all actives have a fitted effect of over 60% in size; further: potency means the concentration at half of the fitted maximal effect; conditions: P. falciparum in erythrocytes, SYBR Green DNA, 72 h; series mostly up to 28.7 µM
# Method in brief: (§1)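 SYBR Green fluorescence (ex 485 nm, em 535 nm) reports parasite DNA after 72 h compound exposure of infected red cells at 0.3% parasitemia, 2.5% hematocrit; signal normalized to 0.29 uM artemisinin and vehicle wells.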
# CP217 = assay: as above; conditions: P. falciparum in erythrocytes, SYBR Green DNA, 72 h; series mostly up to 28.7 µM
# Method in brief: as §1
# CP250 = assay: as above; conditions: P. falciparum in erythrocytes, SYBR Green DNA, 72 h; series mostly up to 28.7 µM
# Method in brief: as §1
# CP260 = assay: as above; conditions: P. falciparum in erythrocytes, SYBR Green DNA, 72 h; series mostly up to 28.7 µM
# Method in brief: as §1
# CP262 = assay: as above; conditions: P. falciparum in erythrocytes, SYBR Green DNA, 72 h; series mostly up to 28.7 µM
# Method in brief: as §1
# CP266 = assay: as above; conditions: P. falciparum in erythrocytes, SYBR Green DNA, 72 h; series mostly up to 28.7 µM
# Method in brief: as §1
# CP268 = assay: as above; conditions: P. falciparum in erythrocytes, SYBR Green DNA, 72 h; series mostly up to 28.7 µM
# Method in brief: as §1
# CP269 = assay: as above; conditions: P. falciparum in erythrocytes, SYBR Green DNA, 72 h; series mostly up to 28.7 µM
# Method in brief: as §1
# CP291 = assay: as above; conditions: P. falciparum in erythrocytes, SYBR Green DNA, 72 h; series mostly up to 28.7 µM
# Method in brief: as §1
# CP325 = assay: as above; conditions: P. falciparum in erythrocytes, SYBR Green DNA, 72 h; series mostly up to 28.7 µM
# Method in brief: as §1
# DIV14 = assay: as above; conditions: P. falciparum in erythrocytes, SYBR Green DNA, 72 h; series mostly up to 28.7 µM
# Method in brief: as §1
# DIV17 = assay: as above; conditions: P. falciparum in erythrocytes, SYBR Green DNA, 72 h; series mostly up to 28.7 µM
# Method in brief: as §1
# GB4 = assay: as above; conditions: P. falciparum in erythrocytes, SYBR Green DNA, 72 h; series mostly up to 28.7 µM
# Method in brief: as §1
# ICS = assay: as above; conditions: P. falciparum in erythrocytes, SYBR Green DNA, 72 h; series mostly up to 28.7 µM
# Method in brief: as §1
# JCK = assay: as above; conditions: P. falciparum in erythrocytes, SYBR Green DNA, 72 h; series mostly up to 28.7 µM
# Method in brief: as §1
# N140 = assay: as above; conditions: P. falciparum in erythrocytes, SYBR Green DNA, 72 h; series mostly up to 28.7 µM
# Method in brief: as §1
# SC27B = assay: as above; conditions: P. falciparum in erythrocytes, SYBR Green DNA, 72 h; series mostly up to 28.7 µM
# Method in brief: as §1
smiles,measurement,setting,value
CCO,activation,[1],30.9%
NC1=NC(S)C2N=CN=C2N1 (centres undefined),Potency,[2],1.44 µM (active)
same,Potency,[3],3.98 µM (active)
same,Potency,CP192,inactive
same,Potency,CP217,inactive
same,Potency,CP250,inactive
same,Potency,CP260,inactive
same,Potency,CP262,inactive
same,Potency,CP266,inactive
same,Potency,CP268,inactive
same,Potency,CP269,inactive
same,Potency,CP291,inactive
same,Potency,CP325,inactive
same,Potency,DIV14,inactive
same,Potency,DIV17,inactive
same,Potency,GB4,inactive
same,Potency,ICS,inactive
same,Potency,JCK,inactive
same,Potency,N140,inactive
same,Potency,SC27B,inactive
CO[C@@H]1[C@@H](OC2OC(C)C(OC3CC(C)(O)C(OC(=O)CC(C)C)C(C)O3)C(N(C)C)C2O)[C@@H](CC=O)C[C@@H](C)C(=O)/C=C\C2O[C@H]2C[C@@H](C)OC(=O)C[C@H]1OC(C)=O (some centres undefined),Potency,[2],5.73 µM (active)
same,Potency,[3],inactive
same,Potency,CP192,inactive
same,Potency,CP217,10 µM (active)
same,Potency,CP250,10 µM (active)
same,Potency,CP260,7.94 µM (active)
same,Potency,CP268,8.49 µM (active)
same,Potency,CP269,4.78 µM (active)
same,Potency,CP291,6.75 µM (active)
same,Potency,CP325,2.69 µM (active)
same,Potency,DIV14,12 µM (active)
same,Potency,DIV17,10.7 µM (active)
same,Potency,GB4,13.5 µM (active)
same,Potency,ICS,5.01 µM (active)
same,Potency,JCK,inactive
same,Potency,N140,8.91 µM (active)
same,Potency,SC27B,10 µM (active)
C=Cc1ccccc1Cl,activation,[1],-2.34%
S=C1NC=NC2N=CNC12 (centres undefined),Potency,[2],2.87 µM (active)
same,Potency,[3],17.8 µM (active)
same,Potency,CP217,inactive
same,Potency,CP250,inactive
same,Potency,CP260,inactive
same,Potency,CP262,inactive
same,Potency,CP266,10.7 µM (active)
same,Potency,ICS,inactive
same,Potency,JCK,inactive
same,Potency,N140,inactive
same,Potency,SC27B,inactive
